From paper PMC9838217, “Structure of SALL4 zinc finger domain reveals link between AT-rich DNA binding and Okihiro syndrome”
Substitutions are numbered along the chain they refer to.

Key:
Assay in all cases: HT-SELEX; high values mean tight binding
Details in all cases: protein: recombinant; vector His6-GST; dsDNA, one strand shown
[1] = target: T1, SALL4 ZFC4 WT (HT-SELEX) (Mus musculus, UniProt Q8BX22 870-940)
T1 sequence: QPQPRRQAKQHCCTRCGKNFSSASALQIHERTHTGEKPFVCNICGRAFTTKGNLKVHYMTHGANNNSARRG
Summary of the method: (§1)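 Purified recombinant mouse SALL4 zinc finger cluster 4 (residues 870–940, 1 µg) was incubated with library DNA (1.5 µg first cycle, 200 ng later) in 100 µl buffer (10 mM Tris–HCl pH 7.5, 50 mM NaCl, poly(dI-dC), DTT) for 10 min at room temperature. Ni2+ bead-captured complexes were washed, PCR-amplified and reselected for up to 6 cycles, in triplicate, then MiSeq-sequenced and scanned for 6-mers. Binding signal is each canonical k-mer's read fraction as fold change versus the initial random library.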

[2] = target: T2, SALL4 ZFC4 R900W (HT-SELEX) (Mus musculus, UniProt Q8BX22 870-940, R900W)
T2 sequence: T1 sequence with R31W
Summary of the method: as §1

[3] = target: T3, SALL4 ZFC4 G921D (HT-SELEX) (Mus musculus, UniProt Q8BX22 870-940, G921D)
T3 sequence: T1 sequence with G52D
Summary of the method: as §1

| Sequence | binding signal [1] | binding signal [2] | binding signal [3] |
| --- | --- | --- | --- |
| AGAACA | 1.26 ± 0.0155 fold-change vs cycle 0 | 1.39 ± 0.0297 fold-change vs cycle 0 | 1.34 ± 0.0563 fold-change vs cycle 0 |
| AAACAC | 1.06 ± 0.0292 fold-change vs cycle 0 | 1.16 ± 0.0244 fold-change vs cycle 0 | 1.189 ± 0.0109 fold-change vs cycle 0 |
| ATGTGG | 0.714 ± 0.021 fold-change vs cycle 0 | 0.787 ± 0.0136 fold-change vs cycle 0 | 0.851 ± 0.0464 fold-change vs cycle 0 |
| AACGGA | 0.714 ± 0.0406 fold-change vs cycle 0 | 0.846 ± 0.0545 fold-change vs cycle 0 | 0.859 ± 0.0492 fold-change vs cycle 0 |
| CATTCA | 1.32 ± 0.0575 fold-change vs cycle 0 | 1.48 ± 0.0487 fold-change vs cycle 0 | 1.41 ± 0.0654 fold-change vs cycle 0 |
| CAGAGC | 0.315 ± 0.0109 fold-change vs cycle 0 | 0.382 ± 0.0231 fold-change vs cycle 0 | 0.524 ± 0.0543 fold-change vs cycle 0 |
| CGGTAC | 0.362 ± 0.0117 fold-change vs cycle 0 | 0.437 ± 0.0232 fold-change vs cycle 0 | 0.552 ± 0.049 fold-change vs cycle 0 |
| ACACAT | 1.25 ± 0.0206 fold-change vs cycle 0 | 1.33 ± 0.0439 fold-change vs cycle 0 | 1.32 ± 0.0216 fold-change vs cycle 0 |
| GAGACC | 0.414 ± 0.0124 fold-change vs cycle 0 | 0.5424 ± 0.00269 fold-change vs cycle 0 | 0.643 ± 0.0507 fold-change vs cycle 0 |
| CATCAC | 0.892 ± 0.0417 fold-change vs cycle 0 | 0.975 ± 0.0159 fold-change vs cycle 0 | 1.032 ± 0.00917 fold-change vs cycle 0 |
| ATTAAC | 2.04 ± 0.0632 fold-change vs cycle 0 | 2.1 ± 0.104 fold-change vs cycle 0 | 1.83 ± 0.178 fold-change vs cycle 0 |
| CCTGAC | 0.451 ± 0.0407 fold-change vs cycle 0 | 0.547 ± 0.0213 fold-change vs cycle 0 | 0.654 ± 0.0358 fold-change vs cycle 0 |
| ACGGGA | 0.422 ± 0.0189 fold-change vs cycle 0 | 0.506 ± 0.0223 fold-change vs cycle 0 | 0.583 ± 0.0299 fold-change vs cycle 0 |
| GTCTAA | 1.16 ± 0.029 fold-change vs cycle 0 | 1.28 ± 0.0593 fold-change vs cycle 0 | 1.27 ± 0.0407 fold-change vs cycle 0 |
| GATCCC | 0.519 ± 0.025 fold-change vs cycle 0 | 0.62 ± 0.0104 fold-change vs cycle 0 | 0.711 ± 0.017 fold-change vs cycle 0 |
| ATCCAT | 1.62 ± 0.0994 fold-change vs cycle 0 | 1.54 ± 0.0869 fold-change vs cycle 0 | 1.44 ± 0.0984 fold-change vs cycle 0 |
| CATTAC | 1.43 ± 0.0799 fold-change vs cycle 0 | 1.52 ± 0.113 fold-change vs cycle 0 | 1.41 ± 0.113 fold-change vs cycle 0 |
| AAAATT | 3.32 ± 0.292 fold-change vs cycle 0 | 2.14 ± 0.119 fold-change vs cycle 0 | 1.94 ± 0.175 fold-change vs cycle 0 |
| AAACTA | 1.88 ± 0.106 fold-change vs cycle 0 | 1.85 ± 0.13 fold-change vs cycle 0 | 1.68 ± 0.169 fold-change vs cycle 0 |
| TCCCAA | 0.743 ± 0.0235 fold-change vs cycle 0 | 0.826 ± 0.0256 fold-change vs cycle 0 | 0.872 ± 0.0393 fold-change vs cycle 0 |
| CTACCC | 0.454 ± 0.0263 fold-change vs cycle 0 | 0.523 ± 0.00774 fold-change vs cycle 0 | 0.607 ± 0.0541 fold-change vs cycle 0 |
| AGAACG | 0.692 ± 0.0289 fold-change vs cycle 0 | 0.817 ± 0.046 fold-change vs cycle 0 | 0.844 ± 0.0513 fold-change vs cycle 0 |
| CCAATC | 0.76 ± 0.0281 fold-change vs cycle 0 | 0.854 ± 0.0448 fold-change vs cycle 0 | 0.933 ± 0.0316 fold-change vs cycle 0 |

| Sequence | binding signal [1] | binding signal [2] | binding signal [3] |
| --- | --- | --- | --- |
| GAGGTA | 0.857 ± 0.032 fold-change vs cycle 0 | 0.988 ± 0.0197 fold-change vs cycle 0 | 0.996 ± 0.0208 fold-change vs cycle 0 |
| TAGGCA | 0.578 ± 0.0216 fold-change vs cycle 0 | 0.648 ± 0.0255 fold-change vs cycle 0 | 0.751 ± 0.038 fold-change vs cycle 0 |
| GCATCC | 0.382 ± 0.0508 fold-change vs cycle 0 | 0.43 ± 0.0105 fold-change vs cycle 0 | 0.551 ± 0.0913 fold-change vs cycle 0 |
| CGATCC | 0.359 ± 0.0529 fold-change vs cycle 0 | 0.43 ± 0.0262 fold-change vs cycle 0 | 0.584 ± 0.0363 fold-change vs cycle 0 |
| CAATGC | 0.595 ± 0.019 fold-change vs cycle 0 | 0.673 ± 0.0218 fold-change vs cycle 0 | 0.807 ± 0.0224 fold-change vs cycle 0 |
| CACCTA | 0.824 ± 0.0556 fold-change vs cycle 0 | 0.915 ± 0.0444 fold-change vs cycle 0 | 0.976 ± 0.0474 fold-change vs cycle 0 |
| GTAACA | 1.36 ± 0.0267 fold-change vs cycle 0 | 1.52 ± 0.0694 fold-change vs cycle 0 | 1.39 ± 0.0863 fold-change vs cycle 0 |
| CCCTAA | 0.849 ± 0.0207 fold-change vs cycle 0 | 0.947 ± 0.00994 fold-change vs cycle 0 | 0.952 ± 0.0492 fold-change vs cycle 0 |
| GATGCA | 0.68 ± 0.0339 fold-change vs cycle 0 | 0.75 ± 0.0294 fold-change vs cycle 0 | 0.848 ± 0.0393 fold-change vs cycle 0 |
| GGTCCA | 0.375 ± 0.0292 fold-change vs cycle 0 | 0.456 ± 0.0245 fold-change vs cycle 0 | 0.558 ± 0.0709 fold-change vs cycle 0 |
| ATGGCA | 0.55 ± 0.0226 fold-change vs cycle 0 | 0.607 ± 0.0241 fold-change vs cycle 0 | 0.733 ± 0.0739 fold-change vs cycle 0 |
| CCAAAG | 0.69 ± 0.0265 fold-change vs cycle 0 | 0.801 ± 0.0292 fold-change vs cycle 0 | 0.848 ± 0.0204 fold-change vs cycle 0 |
| CGTGTA | 0.651 ± 0.0387 fold-change vs cycle 0 | 0.756 ± 0.0247 fold-change vs cycle 0 | 0.812 ± 0.0246 fold-change vs cycle 0 |
| AAGCAA | 1.18 ± 0.0487 fold-change vs cycle 0 | 1.24 ± 0.0583 fold-change vs cycle 0 | 1.23 ± 0.0475 fold-change vs cycle 0 |
| GAGTCA | 0.822 ± 0.0312 fold-change vs cycle 0 | 0.955 ± 0.0308 fold-change vs cycle 0 | 0.993 ± 0.0145 fold-change vs cycle 0 |
| GGAGTA | 0.898 ± 0.0231 fold-change vs cycle 0 | 0.991 ± 0.0565 fold-change vs cycle 0 | 1.01 ± 0.0114 fold-change vs cycle 0 |
| AAATAC | 1.75 ± 0.12 fold-change vs cycle 0 | 1.68 ± 0.0912 fold-change vs cycle 0 | 1.59 ± 0.0866 fold-change vs cycle 0 |
| AGAGTG | 0.822 ± 0.0341 fold-change vs cycle 0 | 0.925 ± 0.0332 fold-change vs cycle 0 | 0.97 ± 0.0268 fold-change vs cycle 0 |
| GAAAGC | 0.586 ± 0.0266 fold-change vs cycle 0 | 0.698 ± 0.0129 fold-change vs cycle 0 | 0.775 ± 0.0469 fold-change vs cycle 0 |
| GGGTCA | 0.435 ± 0.0224 fold-change vs cycle 0 | 0.513 ± 0.0178 fold-change vs cycle 0 | 0.619 ± 0.0472 fold-change vs cycle 0 |
| TGAAAA | 2.04 ± 0.151 fold-change vs cycle 0 | 1.73 ± 0.0528 fold-change vs cycle 0 | 1.57 ± 0.0962 fold-change vs cycle 0 |
| AGATTG | 1.29 ± 0.0269 fold-change vs cycle 0 | 1.41 ± 0.0315 fold-change vs cycle 0 | 1.38 ± 0.0773 fold-change vs cycle 0 |
